Publication PMC5540273 (PLoS ONE, 2017)

System: CDK7
Conditions: concentration: 1 μM,replicates: in singlicate; n = 1
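Also: KINOMEscan kinase panel screen.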

| SMILES | %Inh |
| --- | --- |
| Cc1n[nH]c2ccc(-c3cc(OC[C@@H](N)Cc4ccccc4)cnc3-c3ccoc3)cc12.O=C(O)C(F)(F)F.O=C(O)C(F)(F)F [GSK507358] | 0% |
| CC(C)Nc1cc(-c2ccc3c(N)n[nH]c3c2)nc(N)n1 [GSK2221681] | 0% |
| CNC(=O)c1ccccc1Sc1ccc2c(/C=C/c3ccccn3)n[nH]c2c1 | 25% |
| Cl.Cl.NC[C@H](Cc1ccc(C(F)(F)F)cc1)NC(=O)c1cc(Br)c(-c2ccnc3[nH]ccc23)s1 [GSK1487252] | 0% |
| Cl.Cl.Nc1nc(-c2ccc3c(N)n[nH]c3c2)cc(N2CCCC(NC(=O)c3ccccc3)C2)n1 (centres unmarked) [GSK2286775] | 0% |
| O=C(NCCCN1CCOC1=O)c1cnc(NCc2cc(Cl)ccc2Cl)nc1NC1CCCC1 | 14% |
| CN(C)CC(O)COc1ccc(Nc2nccc(-c3cnn4nc(N5CCOCC5)ccc34)n2)cc1 (centres unmarked) [GW767488] | 99.7% |
| Cc1ccc(-n2nc(C(C)(C)C)cc2NC(=O)Nc2ccc(OCCN3CCOCC3)c3ccccc23)cc1 [GW839464] | 0% |
| Cc1cc(C(=O)Nc2ccc(Oc3ccc4nc(NC(=O)C5CC5)cn4n3)cc2)nn1-c1ccccc1 | 0% |
| C=CC(=O)Nc1cc2c(Nc3ccc(F)c(Cl)c3)ncnc2cc1OCCCN1CCOCC1 [GW781483] | 17% |
| Cc1cc2cn[nH]c2cc1-c1cccc2c(N)c(C(N)=O)nnc12 | 0% |
| C[C@@H]1CCN(C(=O)CC#N)C[C@@H]1N(C)c1ncnc2[nH]ccc12 | 2% |
| CC(C)N1C(=O)Cc2cc(Nc3ncc(C(F)(F)F)c(NCc4cccc(S(C)(=O)=O)c4)n3)ccc21 | 52% |
| C[C@H]1Oc2cc(cnc2N)-c2c(nn(C)c2C#N)CN(C)C(=O)c2ccc(F)cc21 | 0% |
| Cc1occc1-c1nc(N)c(OC[C@@H](N)Cc2c[nH]c3ccccc23)cc1-c1cc2c(C)n[nH]c2cn1 [GSK1660450] | 75% |
| Cc1ccc2c(-c3ccncc3)c(-c3ccc(F)cc3)nn2c1.Cl [GW461484] | 45% |
| CCN(CC)CCCCNc1ncc2cc(-c3c(Cl)cccc3Cl)c(NC(=O)NC(C)(C)C)nc2n1 | 34% |
| CCN(CC)CCOc1ccc(Nc2ncc3cc(-c4c(Cl)cccc4Cl)c(=O)n(C)c3n2)cc1 [SB-601273] | 34% |
| NC(=O)c1cc(-c2ccccc2)cc2c(C3CCNCC3)c[nH]c12 [GSK301362] | 0% |
| CCn1c(-c2nonc2N)nc2c(C#CC(C)(C)O)nc(OCCN)cc21.Cl.Cl [GSK902056] | 0% |
| O=C(NCCNc1ccnc(NCc2ccc(F)cc2)n1)c1cc2ccccc2s1 [GSK1379944] | 0% |
| Cl.Oc1cc(-c2nc(-c3ccccc3)[nH]c2-c2ccncc2)ccc1Cl [SB-386023] | 11% |
| COc1ccc(C[C@@H](CN)NC(=O)c2cc(Br)c(-c3ccnc4[nH]ccc34)s2)cc1.Cl.Cl [GSK1389063] | 72% |
| Cl.Cl.NC[C@H](CC1CCCCC1)NC(=O)c1cc(Br)c(-c2ccnc3[nH]ccc23)s1 [GSK1581427] | 45% |
| CN(C)CCOc1ccc(-c2cc(-c3c[nH]nc3-c3ccccn3)ccn2)cc1 [GW835314] | 16% |
| Nc1nc(Nc2ccccc2)cc(-c2ccc3c(N)n[nH]c3c2)n1 [GSK2225749] | 7% |

System: CDK8
Conditions: concentration: 1 μM,replicates: in singlicate; n = 1

| SMILES | %Inh |
| --- | --- |
| Cc1n[nH]c2ccc(-c3cc(OC[C@@H](N)Cc4ccccc4)cnc3-c3ccoc3)cc12.O=C(O)C(F)(F)F.O=C(O)C(F)(F)F [GSK507358] | 26% |
| CC(C)Nc1cc(-c2ccc3c(N)n[nH]c3c2)nc(N)n1 [GSK2221681] | 0% |
| CNC(=O)c1ccccc1Sc1ccc2c(/C=C/c3ccccn3)n[nH]c2c1 | 30% |
| Cl.Cl.NC[C@H](Cc1ccc(C(F)(F)F)cc1)NC(=O)c1cc(Br)c(-c2ccnc3[nH]ccc23)s1 [GSK1487252] | 17% |
| Cl.Cl.Nc1nc(-c2ccc3c(N)n[nH]c3c2)cc(N2CCCC(NC(=O)c3ccccc3)C2)n1 (centres unmarked) [GSK2286775] | 11% |
| O=C(NCCCN1CCOC1=O)c1cnc(NCc2cc(Cl)ccc2Cl)nc1NC1CCCC1 | 17% |
| CN(C)CC(O)COc1ccc(Nc2nccc(-c3cnn4nc(N5CCOCC5)ccc34)n2)cc1 (centres unmarked) [GW767488] | 10% |
| Cc1ccc(-n2nc(C(C)(C)C)cc2NC(=O)Nc2ccc(OCCN3CCOCC3)c3ccccc23)cc1 [GW839464] | 72% |
| Cc1cc(C(=O)Nc2ccc(Oc3ccc4nc(NC(=O)C5CC5)cn4n3)cc2)nn1-c1ccccc1 | 41% |
| C=CC(=O)Nc1cc2c(Nc3ccc(F)c(Cl)c3)ncnc2cc1OCCCN1CCOCC1 [GW781483] | 33% |
| Cc1cc2cn[nH]c2cc1-c1cccc2c(N)c(C(N)=O)nnc12 | 10% |
| C[C@@H]1CCN(C(=O)CC#N)C[C@@H]1N(C)c1ncnc2[nH]ccc12 | 1% |
| CC(C)N1C(=O)Cc2cc(Nc3ncc(C(F)(F)F)c(NCc4cccc(S(C)(=O)=O)c4)n3)ccc21 | 0% |
| C[C@H]1Oc2cc(cnc2N)-c2c(nn(C)c2C#N)CN(C)C(=O)c2ccc(F)cc21 | 0% |
| Cc1occc1-c1nc(N)c(OC[C@@H](N)Cc2c[nH]c3ccccc23)cc1-c1cc2c(C)n[nH]c2cn1 [GSK1660450] | 0% |
| Cc1ccc2c(-c3ccncc3)c(-c3ccc(F)cc3)nn2c1.Cl [GW461484] | 41% |
| CCN(CC)CCCCNc1ncc2cc(-c3c(Cl)cccc3Cl)c(NC(=O)NC(C)(C)C)nc2n1 | 4% |
| CCN(CC)CCOc1ccc(Nc2ncc3cc(-c4c(Cl)cccc4Cl)c(=O)n(C)c3n2)cc1 [SB-601273] | 99% |
| NC(=O)c1cc(-c2ccccc2)cc2c(C3CCNCC3)c[nH]c12 [GSK301362] | 0% |
| CCn1c(-c2nonc2N)nc2c(C#CC(C)(C)O)nc(OCCN)cc21.Cl.Cl [GSK902056] | 17% |
| O=C(NCCNc1ccnc(NCc2ccc(F)cc2)n1)c1cc2ccccc2s1 [GSK1379944] | 13% |
| Cl.Oc1cc(-c2nc(-c3ccccc3)[nH]c2-c2ccncc2)ccc1Cl [SB-386023] | 0% |
| COc1ccc(C[C@@H](CN)NC(=O)c2cc(Br)c(-c3ccnc4[nH]ccc34)s2)cc1.Cl.Cl [GSK1389063] | 27% |
| Cl.Cl.NC[C@H](CC1CCCCC1)NC(=O)c1cc(Br)c(-c2ccnc3[nH]ccc23)s1 [GSK1581427] | 0% |
| CN(C)CCOc1ccc(-c2cc(-c3c[nH]nc3-c3ccccn3)ccn2)cc1 [GW835314] | 2% |
| C[C@@H](Oc1cc(-c2cnn(C3CCNCC3)c2)cnc1N)c1c(Cl)ccc(F)c1Cl | 0% |
| Nc1nc(Nc2ccccc2)cc(-c2ccc3c(N)n[nH]c3c2)n1 [GSK2225749] | 17% |
